Source: PubChem
The list is not random: actives were taken first. Their share in the collection is about 19%.
TDP1 cell noCPT = qHTS for Inhibitors of human tyrosyl-DNA phosphodiesterase 1 (TDP1): qHTS in cells in absence of CPT. DT40 Tdp1-/- hTDP1 cells, no CPT, ATP luminescence, 48 h. Potency, µM (top dose mostly 46.2 µM), for the others: at the highest dose activity change, negative = growth inhibition, hits mostly inhibitors. 420,000 compounds, 15% hits. AID 686978, 2013; note: potency is the fitted concentration of half-maximal effect; nearly all actives have a fitted effect of over 55% in size
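A cellular qHTS used chicken DT40 cells lacking endogenous Tdp1 but carrying stably transfected human TDP1. Compounds were applied without camptothecin, and cell growth kinetics were judged by ATP-dependent luminescence after ≥48 hr.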
DT40 TDP1 CPT = growth inhibition of DT40 Tdp1-/-;hTDP1 cells with camptothecin (screen for TDP1 inhibitors); 420,000 compounds, 12% hits; AID 686979; chicken DT40 Tdp1-/-;hTDP1 cells + 20 nM CPT, ATP luminescence, 48 h; Potency, µM (top dose mostly 46.2 µM), without a hit: at the top dose activity change, negative = growth inhibition, actives largely listed as inhibitors; note: potency is the fitted concentration of half-maximal effect; nearly all actives have a fitted effect of over 55% in size
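Chicken DT40 Tdp1-/- cells complemented with human TDP1, 400 cells/well, exposed to compounds plus 20 nM camptothecin for at least 48 h at 37 C; viability read as ATP content by CellTiter-Glo luminescence.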
IL1B secr inh = inflammasome signaling inhibition, IL-1 beta readout; THP-1 LPS/ATP IL-1B secretion, AlphaLISA, 16 h; hits give low values; activity change, % at 57.5 µM; AID 743279; 360,000 compounds, 4.7% hits; in the data active = activity change below about -50%; inconclusive = mostly about -30% to -49%
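THP-1 cells pretreated 1 hr with compounds (up to 57.5 uM final), then stimulated with LPS (250 ng/mL final) plus ATP (1.25 mM final); secreted IL-1B measured by AlphaLISA after 16 hr, decreased signal indicating inhibition.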
HT1080 IDH1KD tx = toxicity to HT-1080 IDH1 knockdown cells (counter line). Potency, µM (highest dose often 46.1 µM), inactives show at the highest dose activity, negative = toxicity, usual class: cytotoxic. HT-1080 IDH1 knockdown viability, ATP luminescence, 48 h. 360,000 compounds, 2% hits;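 note: potency is the fitted concentration of half-maximal effect; 0% = DMSO wells and -100% = cell-free medium wells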
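IDH1KD HT-1080 cells, 750/well, RPMI + 5% FBS; compound pinned after 2 h settling; 48 h, 37 °C; CellTiter-Glo luminescence; % activity normalised to DMSO and no-cell wells; curves fitted, classed by r2 and efficacy.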
HT1080-NT tox = kills 2HG-producing HT-1080-NT fibrosarcoma cells. HT-1080-NT fibrosarcoma viability, CellTiter-Glo ATP luminescence, 48 h. Potency, µM (top dose mostly 46.1 µM), for the others: at the top dose activity, negative = less viability, hits mostly cytotoxic. 360,000 compounds, 1.6% hits. AID 686970;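 note: NT is the 2HG producing partner of a matched IDH1 knockdown line; potency is the fitted concentration of half-maximal effect; 0% = DMSO-treated cells and -100% = media-only wells without cells; nearly all actives have a fitted effect of over 55% in size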
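750 cells/well, RPMI + 5% FBS; 2 h settle, compound pin-transfer, 48 h at 37 degrees C. CellTiter-Glo 10 min RT, luminescence. Normalized to DMSO and media-only wells.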
Starred values were filed as active, the others as inactive. Unless noted, calls come from the whole dose curve; as a rule, active = well fitted curve in the direction sought with a large enough effect; inconclusive = small, poorly fitted or top-dose-only effect, or another doubt; inactive = no such curve, though single readings can be large; an effect the other way counts as inactive or inconclusive. Unless noted, % is set by controls: 0 for no effect and ±100 for the full control effect.

COC(=O)[C@]12CCCCC=C1N(Cc1ccccc1)C(=O)[C@H](CC(=O)N1CCN(C(=O)c3ccco3)CC1)C2 was read as TDP1 cell noCPT inconclusive, DT40 TDP1 CPT inconclusive, IL1B secr inh -3, HT1080 IDH1KD tx 14% and HT1080-NT tox 9%.
CCCCCCCCN1C(=O)[C@H](CC(=O)NCc2ccccc2)C[C@@]2(C(=O)OC)CC(C)(C)CC=C12 was read as TDP1 cell noCPT 5.2µM*, DT40 TDP1 CPT 3.7µM*, IL1B secr inh -26, HT1080 IDH1KD tx inconclusive and HT1080-NT tox inconclusive.
`CCCc1cc(C(=O)Cc2ccc(F)cc2)c(O)cc1O` gave TDP1 cell noCPT inconclusive, DT40 TDP1 CPT inconclusive, IL1B secr inh 20, HT1080 IDH1KD tx 21µM* and HT1080-NT tox 23µM*.
Screening Cc1ccc(-n2c(SCc3cn4ccsc4n3)nc3ccccc3c2=O)cc1 returned TDP1 cell noCPT 21µM*, DT40 TDP1 CPT inconclusive, IL1B secr inh -21, HT1080 IDH1KD tx -28% and HT1080-NT tox -9%.
For S=C(NCCN1CCOCC1)N/N=C/c1ccccc1 the results were TDP1 cell noCPT -3%, DT40 TDP1 CPT 11%, IL1B secr inh 20, HT1080 IDH1KD tx 8% and HT1080-NT tox 12%.
Screening CCCCOc1ccc(C(=O)NCC2(c3ccccc3)CCOCC2)cc1 returned TDP1 cell noCPT inconclusive, DT40 TDP1 CPT 21µM*, IL1B secr inh -14, HT1080 IDH1KD tx 0% and HT1080-NT tox -5%.
`COc1ccc(N2CCN(C(=O)C3CCC(Cn4c(=S)[nH]c5ccccc5c4=O)CC3)CC2)cc1` (centres undefined) gave TDP1 cell noCPT 23µM*, DT40 TDP1 CPT 15µM*, IL1B secr inh -8, HT1080 IDH1KD tx -2% and HT1080-NT tox 11%.
`C[C@H](NC(=O)c1nc[nH]c1C(=O)NCc1ccccc1)C(=O)OC(C)(C)C` gave TDP1 cell noCPT inconclusive, DT40 TDP1 CPT inconclusive, IL1B secr inh -8, HT1080 IDH1KD tx 1% and HT1080-NT tox 0%.
For C=C(NC(C)=O)c1c(F)cccc1F the results were TDP1 cell noCPT 8%, DT40 TDP1 CPT 7%, IL1B secr inh 31, HT1080 IDH1KD tx 3% and HT1080-NT tox 4%.
`C=C(C)C1CC=C(C)/C(=N/NC(=S)Nc2ccccc2)C1` (centres undefined) gave TDP1 cell noCPT 6.5µM*, DT40 TDP1 CPT 12µM*, IL1B secr inh 13, HT1080 IDH1KD tx 9% and HT1080-NT tox 13%.
O=C(CSc1nc(-c2ccccc2)[nH]c1-c1ccccc1)Nc1ccc2c(c1)OCCO2 was read as TDP1 cell noCPT 9.2µM* and DT40 TDP1 CPT 10µM*.
For Cc1nc2ccc(NS(=O)(=O)c3ccc(F)c(F)c3F)cc2s1 the results were TDP1 cell noCPT inconclusive, DT40 TDP1 CPT inconclusive, IL1B secr inh 47, HT1080 IDH1KD tx -6% and HT1080-NT tox 1%.
O=C(CSc1nc2ccccc2o1)Nc1cc(C(F)(F)F)ccc1N1CCOCC1 was read as TDP1 cell noCPT inconclusive, DT40 TDP1 CPT inconclusive, IL1B secr inh -50*, HT1080 IDH1KD tx inconclusive and HT1080-NT tox -14%.
CC1CCCC(C)N1C(=O)COC(=O)c1cc(=O)[nH]c2ccccc12 (centres undefined) was read as TDP1 cell noCPT -15%, DT40 TDP1 CPT 31%, IL1B secr inh 15, HT1080 IDH1KD tx 13% and HT1080-NT tox 15%.
CC(=O)c1ccc(NC(=O)COC(=O)c2ccccc2N=Nc2ccc(N(C)C)cc2)cc1 was read as TDP1 cell noCPT 21µM*, DT40 TDP1 CPT inconclusive, IL1B secr inh inconclusive, HT1080 IDH1KD tx -2% and HT1080-NT tox -1%.
Screening CCOC(=O)c1sc(S(C)(=O)=O)c2c1CCc1conc1-2 returned TDP1 cell noCPT 2%, DT40 TDP1 CPT 16%, IL1B secr inh -17, HT1080 IDH1KD tx -13% and HT1080-NT tox 10%.
CC1CCCC(C)N1C(=O)COC(=O)CSc1ccc(C(N)=O)cc1[N+](=O)[O-] (centres undefined) was read as TDP1 cell noCPT -15%, DT40 TDP1 CPT 9%, IL1B secr inh 5, HT1080 IDH1KD tx 4% and HT1080-NT tox -2%.
`CCOC(=O)Cc1cnc(NC(=O)CSc2nc(C(C)C)cc(=O)[nH]2)s1` gave TDP1 cell noCPT -6%, DT40 TDP1 CPT -5%, IL1B secr inh 2, HT1080 IDH1KD tx -2% and HT1080-NT tox 2%.
For Cc1occc1C(=O)O/N=C(\N)c1ccc(Cl)cc1 the results were TDP1 cell noCPT -22%, DT40 TDP1 CPT -3%, IL1B secr inh -15, HT1080 IDH1KD tx -14% and HT1080-NT tox -6%.
`CC(C)(C)c1ccc(Cn2c(Cc3ccccc3)nc3ccccc32)cc1` gave TDP1 cell noCPT 6.5µM* and DT40 TDP1 CPT 7.3µM*.
`CCOC(=O)Cc1nnc2c(Nc3ccc(Cl)cc3)nc3nonc3n12` gave TDP1 cell noCPT inconclusive, DT40 TDP1 CPT inconclusive, IL1B secr inh 25, HT1080 IDH1KD tx 9.2µM* and HT1080-NT tox inconclusive.
O=C(CSc1ncnc2c1nnn2Cc1ccc(F)cc1)NCC1CCCO1 (centres undefined) was read as TDP1 cell noCPT inconclusive, DT40 TDP1 CPT inconclusive, IL1B secr inh -1, HT1080 IDH1KD tx inconclusive and HT1080-NT tox inconclusive.
For O=C(C1=C[C@@H](c2coc3ccccc3c2=O)C[C@@H](OCc2ccc(CO)cc2)O1)N1CCN(Cc2ccccc2)CC1 the results were TDP1 cell noCPT inconclusive, DT40 TDP1 CPT 18µM*, IL1B secr inh inconclusive, HT1080 IDH1KD tx 2% and HT1080-NT tox -2%.
`COc1ccc(-c2cc(C(F)(F)F)nc(SCCC(=O)NCc3ccccc3)n2)cc1` gave TDP1 cell noCPT 18µM*, DT40 TDP1 CPT inconclusive, IL1B secr inh -16, HT1080 IDH1KD tx -16% and HT1080-NT tox -18%.
`CCCn1c(CC)nc([N+](=O)[O-])c1Sc1ccc(C)cc1` gave TDP1 cell noCPT -29%, DT40 TDP1 CPT -2%, IL1B secr inh -68*, HT1080 IDH1KD tx -29% and HT1080-NT tox -12%.
CCOC(=O)c1ccc(NC(=O)NCCN2CCCCC2)cc1 was read as TDP1 cell noCPT -4%, DT40 TDP1 CPT -11%, IL1B secr inh 11, HT1080 IDH1KD tx -2% and HT1080-NT tox 7%.
For CC1CN(S(=O)(=O)c2cccc(C(=O)Nc3ccc(N4CCCCC4)cc3)c2)CC(C)O1 (centres undefined) the results were TDP1 cell noCPT -13%, DT40 TDP1 CPT 1%, IL1B secr inh 2, HT1080 IDH1KD tx 17% and HT1080-NT tox 13%.
`O=C(Nc1ccc(O)cc1)c1ccccc1OCc1ccccc1` gave TDP1 cell noCPT inconclusive, DT40 TDP1 CPT inconclusive, IL1B secr inh -71*, HT1080 IDH1KD tx 12% and HT1080-NT tox 7%.
